A selection: hits, their analogues and other compounds. The true share with any hit is near 1.3%.
SRC1 inh: SRC1 coactivator transcriptional activity inhibitors, primary screen, cell-based, luminescence | Nuclear receptor coactivator 1 (Homo sapiens), Q15788 | HEK293 GAL4-SRC1 luciferase reporter | inhibition, % at 3.6 µM | actives 0.12% (n = 360,000);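 active = inhibition above the campaign mean plus 3 SD, with each screening campaign given its own cutoff, cut at about 60% in these data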;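 note: 0% = DMSO treated cells and 100% = gossypol at 36 µM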
SRC3 inh: SRC3 coactivator transcriptional activity inhibitors, primary screen, cell-based, luminescence; Nuclear receptor coactivator 3 (Homo sapiens), Q9Y6Q9; HEK293 GAL4-SRC3 luciferase reporter; inhibition, % at 3.6 µM; actives 0.17% (n = 360,000); AID 588352, 2011;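 active = inhibition above a per-campaign cutoff, the mean of all compounds plus 3 SD, cut at about 60% in these data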;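 note: 0% = DMSO-treated cells and 100% = gossypol-treated cells at 36 µM; higher means less SRC3-driven luciferase light from the GAL4 reporter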
Gli-Sufu block: Gli-Sufu pathway antagonists, primary screen, luciferase luminescence, Sufu-KO-LIGHT cells, uHTS; Sufu-KO-LIGHT fibroblasts, Gli luciferase reporter luminescence; inhibition, % at 5 µM; actives 0.74% (n = 340,000); AID 588413, 2011;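 active = inhibition above about 55%, limit read from the data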;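 note: 0% = DMSO-treated cells and 100% = wells with medium but no cells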
LRH-1 inv ag: LRH-1 (NR5A2) inverse agonists, primary screen, cell-based, luminescence, HEK293T, StAR-luciferase reporter. LRH-1 transfected, 24 h. inhibition, % at 3.6 µM. actives 0.13% (n = 360,000). Nuclear receptor subfamily 5 group A member 2 (Homo sapiens), O00482;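 active = inhibition above the mean inhibition of all tested compounds plus 3 SD, cut at about 73% in these data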;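 note: 0% = DMSO wells and 100% = reporter-only cells lacking LRH-1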
Target sequence (O00482 whole entry, looked up): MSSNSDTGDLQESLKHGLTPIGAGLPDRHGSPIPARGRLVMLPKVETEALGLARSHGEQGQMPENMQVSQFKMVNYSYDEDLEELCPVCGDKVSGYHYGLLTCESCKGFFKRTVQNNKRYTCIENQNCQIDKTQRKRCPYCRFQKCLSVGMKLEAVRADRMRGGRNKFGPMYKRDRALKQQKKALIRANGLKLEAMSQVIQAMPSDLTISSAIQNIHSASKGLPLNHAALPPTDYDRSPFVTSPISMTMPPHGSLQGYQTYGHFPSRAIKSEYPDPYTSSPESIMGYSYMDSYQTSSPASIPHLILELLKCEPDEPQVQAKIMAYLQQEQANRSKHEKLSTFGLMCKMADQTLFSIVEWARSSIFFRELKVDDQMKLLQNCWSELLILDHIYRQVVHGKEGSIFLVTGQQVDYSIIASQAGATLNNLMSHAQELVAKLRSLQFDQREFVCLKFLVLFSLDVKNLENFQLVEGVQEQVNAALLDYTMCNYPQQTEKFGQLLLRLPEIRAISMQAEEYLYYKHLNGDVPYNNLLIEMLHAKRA
NR2F2 inh: NR2F2 transcriptional activity inhibitors, primary screen, cell-based, luciferase reporter, HEK293T, luminescence; COUP transcription factor 2 (Homo sapiens), P24468; HEK293T NGFI-A luciferase reporter; inhibition, % at 8.6 µM; actives 0.7% (n = 370,000);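 active = inhibition above a per-plate cutoff, mean inhibition of test wells between control levels plus 3 SD, cut at about 38% in these data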;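 note: cells cotransfected with COUP-TFII expression vector driving the NGFI-A reporter; 0% = median of COUP-TF2 test wells and 100% = reporter-only cells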
SRC2 inh: inhibition of GAL4-SRC2 driven luciferase reporter, primary screen, SRC2 inhibitor project, cell-based, luminescence. actives 0.17% (n = 370,000). AID 651957, 2012. HEK293 GAL4-SRC2 luciferase reporter. inhibition, % at 9 µM;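 active = inhibition above the mean inhibition of all tested compounds plus 3 SD, set per campaign, cut at about 52% in these data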;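 note: 0% = DMSO treated cells and 100% = cells given Gossypol at 36 µM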
Gal4-VP16 ctr: Gal4-VP16 luciferase reporter inhibitors, counter-screen for COUP-TFII antagonist project, cell-based, luminescence, HEK293; shares compounds with NR2F2 inh; inhibition, % at 8.5 µM; actives 25% (n = 2,500); AID 687007, 2013; in the data active = inhibition above about 13%
COUP-TFII conf: NR2F2 transcriptional activity inhibitors, confirmation, cell-based, luciferase reporter, HEK293, triplicate | shares compounds with NR2F2 inh | HEK293 NGFI-A luciferase reporter, luminescence | inhibition, % at 8.5 µM | actives 45% (n = 2,500);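 active = mean inhibition over three repeats above a set limit taken from the earlier primary screen, cut at about 38% in these data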;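 note: 100% = cells given the luciferase reporter alone without the COUP-TF2 vector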
Starred values were filed as active, the others as inactive.

Screening Cc1cc(-n2c(C)cc(C(=O)CSc3ncnc4ccccc34)c2C)no1 returned SRC1 inh 25, SRC3 inh 36, Gli-Sufu block 73*, LRH-1 inv ag 41, NR2F2 inh 54*, SRC2 inh 29, Gal4-VP16 ctr -4 and COUP-TFII conf 60*.
`COc1ccc(-c2c(C(=O)c3ccccc3)[nH]c(N)c2C(=O)NCCc2c[nH]c3ccccc23)cc1` gave NR2F2 inh -8 and SRC2 inh -30.
Screening COc1ccc(CN(C)C(=O)c2cccc(S(=O)(=O)N3CCN(c4ccccc4)CC3)c2)c(OC)c1OC returned SRC1 inh 13, SRC3 inh 14, Gli-Sufu block 48, LRH-1 inv ag 13, NR2F2 inh 41*, SRC2 inh 5, Gal4-VP16 ctr 8 and COUP-TFII conf 37.
Screening N#Cc1ccc(C(=O)Oc2coc(CSc3ncccn3)cc2=O)cc1 returned NR2F2 inh 12.
`CCNC(=O)NC(=O)COC(=O)CCCSc1nc2ccccc2[nH]1` gave SRC1 inh 4, SRC3 inh -12, Gli-Sufu block 26, LRH-1 inv ag 12, NR2F2 inh -10 and SRC2 inh -5.
CCCCN(C)C(=O)c1cn(C(C)c2ccccc2)nn1 (stereo not drawn) was read as NR2F2 inh -7 and SRC2 inh -18.
`COc1ccc(Oc2ccc3c(C(F)(F)F)cc(C(F)(F)F)nc3n2)cc1` gave SRC1 inh 3, SRC3 inh 9, Gli-Sufu block -23, LRH-1 inv ag -9, NR2F2 inh 11 and SRC2 inh 13.
For O=C(NC(Nc1nc2ccc([N+](=O)[O-])cc2s1)(C(F)(F)F)C(F)(F)F)c1ccccc1Cl the results were SRC1 inh 73*, SRC3 inh 74*, Gli-Sufu block 93*, LRH-1 inv ag 98*, NR2F2 inh 75*, SRC2 inh -7, Gal4-VP16 ctr 18* and COUP-TFII conf 74*.
Screening CN(C)S(=O)(=O)N1CCC(Oc2cccc(C(=O)NCCC3=CCCCC3)c2)CC1 returned SRC1 inh 5, SRC3 inh 12, Gli-Sufu block 8, LRH-1 inv ag 11, NR2F2 inh 56*, SRC2 inh 27, Gal4-VP16 ctr -8 and COUP-TFII conf 17.
For CN1C(=O)c2cc(NC(=O)C3CCCCC3)ccc2OC[C@H]2O[C@@H](CC(=O)NC3CCCC3)CC[C@H]21 the results were NR2F2 inh 6 and SRC2 inh -8.
Screening Cc1ccccc1C(=O)N1CCN(C(=O)C(=O)c2cccc(C(F)(F)F)c2)CC1 returned NR2F2 inh -5 and SRC2 inh 9.
For O=C(NCc1ccccc1)[C@H]1CCCN1C(=O)[C@H]1CCCN1C(=O)C1CCCCC1 the results were NR2F2 inh 4 and SRC2 inh -1.
COCCNc1nc(NCc2ccc(C(C)C)cc2)c2sccc2n1 was read as SRC1 inh 19, SRC3 inh 10, LRH-1 inv ag 7, NR2F2 inh 38*, SRC2 inh 3, Gal4-VP16 ctr 1 and COUP-TFII conf 22.
`CCOc1ccccc1-n1c(SCC(=O)Nc2ccccc2C(=O)O)nc2ccccc2c1=O` gave SRC1 inh 37, SRC3 inh 37, Gli-Sufu block 10, LRH-1 inv ag 53, NR2F2 inh 56*, SRC2 inh 37, Gal4-VP16 ctr 23* and COUP-TFII conf 37.
For O=C1C(=C(c2ccccc2)N2CCOCC2)Cc2ccccc21 the results were SRC1 inh -9, SRC3 inh 9, LRH-1 inv ag 14, NR2F2 inh 39*, SRC2 inh -145, Gal4-VP16 ctr 40* and COUP-TFII conf 14.
For O=C(O)COc1ccccc1/C=N/NC(=O)CSc1nc2ccccc2s1 the results were SRC1 inh -5, SRC3 inh 13, Gli-Sufu block 4, LRH-1 inv ag 4, NR2F2 inh 15 and SRC2 inh 1.
O=S(=O)(c1ccccc1)N1CCC(O)(CSc2ccc(Cl)cc2)CC1 was read as SRC1 inh -14, SRC3 inh 32, Gli-Sufu block 2, LRH-1 inv ag 19, NR2F2 inh 54*, SRC2 inh 28, Gal4-VP16 ctr 5 and COUP-TFII conf 37.
COc1ccc2cc3c(N)nn(C(=O)c4ccccc4Cl)c3nc2c1 was read as SRC1 inh 74*, SRC3 inh 60, Gli-Sufu block -22, LRH-1 inv ag 50, NR2F2 inh 45*, SRC2 inh 39, Gal4-VP16 ctr 23* and COUP-TFII conf 36.
For CC(C)(C)c1ccc(NC(=O)COc2ccc(-n3ccnc3)cc2)cc1 the results were SRC1 inh 4, SRC3 inh 8, Gli-Sufu block 34, LRH-1 inv ag 24, NR2F2 inh 51*, SRC2 inh 34, Gal4-VP16 ctr 2 and COUP-TFII conf 47*.
O=C(Nc1ccc(F)cc1)OCc1cn(Cc2ccccc2C(F)(F)F)nn1 was read as NR2F2 inh -1 and SRC2 inh -1.
Screening COc1ccc2c(c1)/C(=C\c1cccc(/C=C3/C(=O)Nc4ccc(OC)cc43)n1)C(=O)N2 returned SRC1 inh 3, SRC3 inh 19, Gli-Sufu block 8, LRH-1 inv ag 22, NR2F2 inh 70*, SRC2 inh 55*, Gal4-VP16 ctr 75* and COUP-TFII conf 95*.
CC(C)NC(=O)N[C@H]1C[C@@H]2O[C@@H](CO)CC[C@@H]2O[C@@H]1CCc1ccc(-c2ccccc2F)cc1 was read as NR2F2 inh -14 and SRC2 inh -9.
